Assay [1] has as its target Ubiquitin carboxyl-terminal hydrolase 1 (Homo sapiens) (UniProt O94782). Nature of the assay: Inhibitors of USP1/UAF1: Pilot qHTS (AID 504865). Further: nearly all actives have a fitted effect of over 35% in size. Further: potency means the concentration at half of the fitted maximal effect. The gist of the method: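 USP1/UAF1 complex (1nM) preincubated with compound 15 min at room temperature, then Ub-Rho substrate (150nM final) added. Fluorescence read kinetically at 480/540 nm, 6 reads every 60 seconds. Buffer: 50mM HEPES pH 7.8, 0.5mM EDTA, 0.1 mg/ml BSA, 1mM TCEP, 0.01% Tween-20.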

Assay [2] can be described thus: Nrf2 qHTS screen for inhibitors: Validation (AID 493153; active means well fitted inhibition curve with a large enough effect in the main read-out, with a control signal flat, not every such curve was filed as active). Conditions: viability change: measured here: cytotoxicity max response. The gist of the method:
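Concentration-response on A549 ARE_Fluc reporter cells exposed 18-24 h at 37 C, 5% CO2. Cytotoxicity read first by CellTiter-Fluor fluorescence (Ex 405/Em 525), then Nrf2 inhibition by BugLite luminescence after 15 min.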

The nature of assay [3]: qHTS for Inhibitors of Cell Surface uPA Generation: Validation Assay (AID 493164).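 Further: RAW 264.7 macrophage cells exposed to compound for 18 h.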 The gist of the method:
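ATP-Lite luminescence read-out: ATP remains high when uPA activity-dependent LF translocation into the cytoplasm is blocked. RAW 264.7 cells, 18 h compound exposure at 37 C; 7-point titration, 2.45 nM to 38.3 uM final.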

Assay [4] has as its target Galactokinase (Homo sapiens) (UniProt P51570). Kind of assay: qHTS Validation Assay for Inhibitors of Human Galactokinase (GALK) (AID 493189). The gist of the method:
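GALK (5 nM) with 35 uM ATP and 100 uM galactose in HEPES pH8.0, MgCl2, NaCl, DTT, BSA; 1 h at room temperature. Residual ATP read by Kinase-Glo Plus luminescence after 10 min.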

Assay [5] can be described thus: Validation screen for small molecules that induce DNA re-replication in SW480 colon adenocarcinoma cells (AID 504364). A digest of the protocol: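 Image-based DNA content read-out: Hoechst stain 40 min, total nuclear fluorescence intensity (ex 405 nm, em 500-530 nm) after 48 h compound exposure of 250 SW480 cells/well at 37 C, 5% CO2, versus DMSO vehicle.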
The target in assay [6] is Peptidyl-prolyl cis-trans isomerase NIMA-interacting 1 (Homo sapiens) (UniProt Q13526). Kind of assay: qHTS Validation Assay to Find Inhibitors of Pin1 (AID 504536; active means well fitted inhibition curve with a large enough effect in the polarisation, with a control signal flat, not every such curve was filed as active; the % refers to the polarisation). A digest of the protocol:
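Fluorescence polarization competition: compounds (titration) displace HiFluor-488-labeled Pin1-1b peptide from Pin1 (0.3 uM final) in pH 7.5 HEPES buffer with DTT, 10 min at room temperature; %Activity normalized to no-enzyme wells, curves fitted.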

The target of assay [7] is Phosphoglycerate kinase, glycosomal (Trypanosoma brucei brucei) (UniProt P07378). Kind of assay: qHTS Validation Assay to Find Inhibitors of Phosphoglycerate Kinase (AID 504547). The gist of the method: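 Luminescence end-point (Kinase-Glo Plus, 10 min) after a 60 min room-temperature coupled reaction. GAPDH at 100nM final supplies 1,3-BPG to PGK. Buffer: 100mM TEA pH 7.6, 5mM MgCl2, 0.01% Tween-20. Wells lacking PGK served as controls.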

Assay [8] is described as follows: qHTS for Inhibitors of ATXN expression: Validation of Cytotoxic Assay (AID 588349). The gist of the method:
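Cytotoxicity counter-screen: ATP-based luminescent viability (CellTiter Glo) after 72 hr exposure of HEK293 cells to a compound titration at 37 degrees C.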

A short description of assay [9]: qHTS for Inhibitors of ATXN expression: Validation (AID 588378). Further: series mostly up to about 57 µM; nearly all actives have a fitted effect of over 75% in size. A digest of the protocol: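 Luminescence from an ATXN2-FFLuc reporter in HEK293 cells served as read-out after 24 h compound treatment at 37 degrees C; CellTiter-Fluor fluorescence was recorded first to assess viability.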
For assay [10], the target named is DNA dC->dU-editing enzyme APOBEC-3G (Homo sapiens) (UniProt Q9HC16). Nature of the assay: qHTS for inhibitors of Vif-A3G interactions: Validation (AID 588379). The gist of the method:
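Yellow fluorescence (Ex 488, Em 500-530) of Vif-coexpressing HeLa A3G-eYFP cells, scanned by Acumen cytometer, reports blocked A3G degradation. Cells plated at 700/well overnight at 37 deg C before compound addition, then a further overnight compound incubation at 37 deg C.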

For assay [11], the target named is Bile acid receptor (Homo sapiens) (UniProt Q96RI1). Kind of assay: qHTS assay for small molecule antagonists of farnesoid X receptor signaling (AID 588526; calls by dose curve). A digest of the protocol:
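Beta-lactamase reporter antagonist mode: HEK293T FXR-UAS-bla cells, titrated compound, CDCA stimulation, 16 h 37 C, CCF4 dye 2 h RT. Data normalized to CDCA 50 uM and DMSO; Hill-fit IC50.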

Assay [12] deals with Glucocorticoid receptor (Homo sapiens) (UniProt P04150). Kind of assay: qHTS assay for small molecule agonists of glucocorticoid receptor signaling (AID 588532; active means well fitted curve in the direction sought with a large enough effect in the signal ratio, with a control signal flat; the % refers to the signal ratio). Conditions: HeLa MMTV-bla, beta-lactamase ratio, agonist, 18 h; stronger effect = higher value; percent of dexamethasone control, DMSO zero. The gist of the method: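 Agonist-mode qHTS: GRE-driven beta-lactamase in HeLa cells exposed 18 h to titrated compounds (up to 92 uM), then CCF4 ratio read after 2 h at RT; Hill-fitted EC50, efficacy relative to 0.1 uM dexamethasone.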

The target is the same in assay [13]. Kind of assay: qHTS assay for small molecule antagonists of glucocorticoid receptor signaling (AID 588533; active means well fitted inhibition curve with a large enough effect in the signal ratio, with a control signal flat, not every such curve was filed as active; the % refers to the signal ratio;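 further: cells stimulated with 2 nM dexamethasone as agonist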). The gist of the method: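 Antagonist-mode qHTS: compound titrations added to GRE-bla HeLa cells, then dexamethasone 2 nM final; 18 h, 37 C. CCF4 FRET fluorescence normalized to dexamethasone and DMSO; IC50 from Hill fit.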
Assay [14] in a line: qHTS assay for small molecule antagonists of peroxisome proliferator-activated receptor delta signaling (AID 588535; active means well fitted inhibition curve with a large enough effect in the signal ratio, with a control signal flat, not every such curve was filed as active; the % refers to the signal ratio;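 on max response: cells co-treated with a PPAR-delta agonist as stimulator during compound exposure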). Conditions: HEK293T PPARd-UAS-bla, beta-lactamase FRET ratio, 18 h; 460 nm channel. A digest of the protocol:
(§1)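 Titrations were run on PPAR-delta-UAS-bla HEK293T cells in charcoal/dextran-stripped serum, incubated 18 h at 37 C. CCF4 fluorescence (460/530 nm) after 2 h RT; Hill equation yields IC50 and maximal response.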

For assay [15], the target named is Peroxisome proliferator-activated receptor delta (Homo sapiens) (UniProt Q03181). The assay is described as above. A digest of the protocol:
as §1

Assay [16] addresses Peroxisome proliferator-activated receptor gamma (Homo sapiens) (UniProt P37231). Kind of assay: qHTS assay for small molecule antagonists of peroxisome proliferator-activated receptor gamma signaling (AID 588537; active means well fitted inhibition curve with a large enough effect in the signal ratio, with a control signal flat, not every such curve was filed as active; the % refers to the signal ratio;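 further: reporter cells co-stimulated with 50 nM rosiglitazone agonist during compound treatment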). A digest of the protocol: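 Antagonist-mode β-lactamase reporter screen run as a titration series. HEK293 PPARγ-UAS-bla cells are stimulated with rosiglitazone (50 nM final) for 16 h, then CCF4 is read at 460/530 nm. Data are scaled between DMSO and rosiglitazone and fitted to the Hill equation.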

For assay [17], the target named is Vitamin D3 receptor (Homo sapiens) (UniProt P11473). Nature of the assay: qHTS assay for small molecule antagonists of vitamin D receptor signaling (AID 588541; calls by dose curve;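 further: receptor activated by calcitriol during compound treatment; series mostly up to about 77 µM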). The gist of the method:
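Antagonist-mode beta-lactamase reporter assay: HEK293T VDR-UAS-bla cells were exposed to titrated compound alongside 1-alpha,25-dihydroxyvitamin D3 at 3 nM final for 16 h. Values were normalized to the 50 nM agonist control and DMSO basal, with IC50 and efficacy from Hill equation fits.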

For assay [18] the target is unchanged. Kind of assay: qHTS assay for small molecule agonists of vitamin D receptor signaling (AID 588543; calls by dose curve). The gist of the method:
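GeneBLAzer VDR-UAS-bla HEK293T cells in 2% charcoal-stripped FBS medium were dosed with compound titrations for 16 h at 37 °C; CCF4 β-lactamase readout (405 nm ex, 460/530 nm em). EC50 and efficacy from Hill fits, normalized to 50 nM calcitriol (100%) and DMSO (0%).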

Assay [19] deals with Thyroid hormone receptor beta (Homo sapiens) (UniProt P10828). Kind of assay: qHTS assay for small molecule agonists of thyroid hormone receptor beta signaling (AID 588545; calls by dose curve). A digest of the protocol: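 In this cell-based screen, titrated compounds act on HEK 293 cells held in medium with 2% charcoal/dextran FBS, NEAA and pyruvate for 18 hrs at 37 C. Responses are expressed relative to T3 (10 nM) as 100% and basal DMSO as 0%.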

Assay [20] in a line: qHTS assay for small molecule antagonists of retinoid X receptor alpha signaling (AID 588546).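 Further: cells stimulated with 9-cis-retinoic acid as agonist.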 Conditions: HEK293T RXRa-UAS-bla, beta-lactamase ratio, antagonist mode; measured here: W530 green channel, cytotoxicity proxy. The gist of the method: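 Beta-lactamase reporter inhibition, read as CCF4 fluorescence ratio (ex 405, em 460/530 nm) after 2 h at RT. HEK293T UAS-bla cells, 2500/well, were stimulated with 9-cis-RA at 500 or 100 nM final alongside test compound for 18 h at 37 C.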

Results filed as inconclusive are left out. Entries that show only a call come without a potency. Calls of active or inactive are those of the source. Unless noted, the call rests on the fitted dose curve; in most records, active means well fitted curve in the direction sought with a large enough effect; inconclusive means small, poorly fitted or top-dose-only effect, or another doubt; inactive means no such curve, though single readings can be large; an effect the other way counts as inactive or inconclusive.

Ubiquitin carboxyl-terminal hydrolase 1 (Homo sapiens), sequence (O94782 whole entry, looked up): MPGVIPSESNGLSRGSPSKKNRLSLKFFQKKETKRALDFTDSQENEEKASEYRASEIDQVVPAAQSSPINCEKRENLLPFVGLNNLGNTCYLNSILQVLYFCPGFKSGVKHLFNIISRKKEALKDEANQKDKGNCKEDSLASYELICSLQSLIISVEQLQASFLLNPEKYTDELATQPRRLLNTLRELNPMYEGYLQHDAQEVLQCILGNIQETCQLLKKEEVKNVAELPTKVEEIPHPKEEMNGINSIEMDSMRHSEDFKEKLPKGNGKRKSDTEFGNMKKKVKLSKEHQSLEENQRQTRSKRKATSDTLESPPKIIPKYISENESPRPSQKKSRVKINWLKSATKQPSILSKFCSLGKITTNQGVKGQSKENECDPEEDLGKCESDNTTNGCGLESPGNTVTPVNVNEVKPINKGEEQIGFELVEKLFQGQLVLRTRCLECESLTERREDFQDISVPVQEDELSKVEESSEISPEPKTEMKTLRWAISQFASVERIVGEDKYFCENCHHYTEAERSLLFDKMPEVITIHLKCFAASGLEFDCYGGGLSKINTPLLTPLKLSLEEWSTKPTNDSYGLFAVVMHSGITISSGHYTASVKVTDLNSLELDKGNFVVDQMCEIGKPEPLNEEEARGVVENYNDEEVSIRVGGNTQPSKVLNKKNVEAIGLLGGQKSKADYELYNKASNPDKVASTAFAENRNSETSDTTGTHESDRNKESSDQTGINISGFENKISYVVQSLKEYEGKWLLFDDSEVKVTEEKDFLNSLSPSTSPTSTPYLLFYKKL
Vitamin D3 receptor (Homo sapiens), sequence (P11473 whole entry, looked up): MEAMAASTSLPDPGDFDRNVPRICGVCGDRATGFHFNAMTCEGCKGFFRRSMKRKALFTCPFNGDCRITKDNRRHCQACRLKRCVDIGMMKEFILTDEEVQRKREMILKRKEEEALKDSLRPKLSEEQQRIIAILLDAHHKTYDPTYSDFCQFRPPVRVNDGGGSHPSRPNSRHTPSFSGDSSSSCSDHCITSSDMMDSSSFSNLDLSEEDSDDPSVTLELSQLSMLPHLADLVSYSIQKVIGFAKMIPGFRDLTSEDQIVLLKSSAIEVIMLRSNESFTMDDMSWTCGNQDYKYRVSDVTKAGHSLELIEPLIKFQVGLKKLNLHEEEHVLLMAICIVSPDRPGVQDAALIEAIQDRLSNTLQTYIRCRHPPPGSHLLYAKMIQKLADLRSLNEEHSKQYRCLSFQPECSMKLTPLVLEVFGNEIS
Glucocorticoid receptor (Homo sapiens), sequence (P04150 whole entry, looked up): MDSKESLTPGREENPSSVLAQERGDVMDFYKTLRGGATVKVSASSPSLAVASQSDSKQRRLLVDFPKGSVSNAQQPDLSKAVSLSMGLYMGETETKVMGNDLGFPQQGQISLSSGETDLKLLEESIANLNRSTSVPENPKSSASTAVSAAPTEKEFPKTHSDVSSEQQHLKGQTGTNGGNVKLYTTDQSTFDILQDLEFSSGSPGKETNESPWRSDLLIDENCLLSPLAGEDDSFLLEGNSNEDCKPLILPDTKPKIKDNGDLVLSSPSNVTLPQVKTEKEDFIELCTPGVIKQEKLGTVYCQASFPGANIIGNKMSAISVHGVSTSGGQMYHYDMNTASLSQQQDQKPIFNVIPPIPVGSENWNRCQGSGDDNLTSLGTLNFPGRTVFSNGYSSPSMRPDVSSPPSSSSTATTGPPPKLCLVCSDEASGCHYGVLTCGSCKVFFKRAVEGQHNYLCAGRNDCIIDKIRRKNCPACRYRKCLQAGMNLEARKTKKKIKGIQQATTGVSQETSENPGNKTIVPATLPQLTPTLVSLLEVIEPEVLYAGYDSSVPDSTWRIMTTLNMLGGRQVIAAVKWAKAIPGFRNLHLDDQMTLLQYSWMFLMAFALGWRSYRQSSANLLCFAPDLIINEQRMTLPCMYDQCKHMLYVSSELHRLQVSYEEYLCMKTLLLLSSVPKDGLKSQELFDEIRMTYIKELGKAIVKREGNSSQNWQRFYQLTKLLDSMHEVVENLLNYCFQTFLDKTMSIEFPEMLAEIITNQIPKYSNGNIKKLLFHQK
Thyroid hormone receptor beta (Homo sapiens), sequence (P10828 whole entry, looked up): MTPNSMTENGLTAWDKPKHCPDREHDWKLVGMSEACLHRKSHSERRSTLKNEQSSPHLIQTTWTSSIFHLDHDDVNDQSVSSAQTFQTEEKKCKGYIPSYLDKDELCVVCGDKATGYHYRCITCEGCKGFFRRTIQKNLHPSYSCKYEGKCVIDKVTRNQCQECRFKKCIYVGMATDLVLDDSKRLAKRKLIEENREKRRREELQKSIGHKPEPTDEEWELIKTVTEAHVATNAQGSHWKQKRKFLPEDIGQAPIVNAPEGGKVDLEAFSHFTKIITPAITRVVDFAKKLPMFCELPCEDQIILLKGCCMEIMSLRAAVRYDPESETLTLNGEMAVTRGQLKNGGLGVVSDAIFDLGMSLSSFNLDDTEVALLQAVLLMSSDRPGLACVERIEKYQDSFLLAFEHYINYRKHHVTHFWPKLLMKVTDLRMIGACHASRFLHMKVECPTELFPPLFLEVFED
Peptidyl-prolyl cis-trans isomerase NIMA-interacting 1 (Homo sapiens), sequence (Q13526 whole entry, looked up): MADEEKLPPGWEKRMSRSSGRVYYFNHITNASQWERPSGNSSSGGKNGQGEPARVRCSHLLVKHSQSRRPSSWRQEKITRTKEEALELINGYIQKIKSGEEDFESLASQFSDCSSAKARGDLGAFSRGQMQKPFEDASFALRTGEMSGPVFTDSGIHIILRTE
Bile acid receptor (Homo sapiens), sequence (Q96RI1 whole entry, looked up): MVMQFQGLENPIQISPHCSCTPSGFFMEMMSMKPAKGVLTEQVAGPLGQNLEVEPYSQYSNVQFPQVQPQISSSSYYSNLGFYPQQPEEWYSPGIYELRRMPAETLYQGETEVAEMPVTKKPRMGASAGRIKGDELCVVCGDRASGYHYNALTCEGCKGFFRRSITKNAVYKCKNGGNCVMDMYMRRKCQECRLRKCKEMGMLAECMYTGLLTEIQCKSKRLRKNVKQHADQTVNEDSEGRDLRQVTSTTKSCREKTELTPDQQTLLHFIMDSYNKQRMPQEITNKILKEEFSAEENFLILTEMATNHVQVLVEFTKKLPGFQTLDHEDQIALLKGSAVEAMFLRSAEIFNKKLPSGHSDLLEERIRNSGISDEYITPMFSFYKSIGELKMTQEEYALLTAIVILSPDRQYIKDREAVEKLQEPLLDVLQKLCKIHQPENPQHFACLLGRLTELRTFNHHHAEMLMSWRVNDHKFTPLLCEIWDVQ
Peroxisome proliferator-activated receptor gamma (Homo sapiens), sequence (P37231 whole entry, looked up): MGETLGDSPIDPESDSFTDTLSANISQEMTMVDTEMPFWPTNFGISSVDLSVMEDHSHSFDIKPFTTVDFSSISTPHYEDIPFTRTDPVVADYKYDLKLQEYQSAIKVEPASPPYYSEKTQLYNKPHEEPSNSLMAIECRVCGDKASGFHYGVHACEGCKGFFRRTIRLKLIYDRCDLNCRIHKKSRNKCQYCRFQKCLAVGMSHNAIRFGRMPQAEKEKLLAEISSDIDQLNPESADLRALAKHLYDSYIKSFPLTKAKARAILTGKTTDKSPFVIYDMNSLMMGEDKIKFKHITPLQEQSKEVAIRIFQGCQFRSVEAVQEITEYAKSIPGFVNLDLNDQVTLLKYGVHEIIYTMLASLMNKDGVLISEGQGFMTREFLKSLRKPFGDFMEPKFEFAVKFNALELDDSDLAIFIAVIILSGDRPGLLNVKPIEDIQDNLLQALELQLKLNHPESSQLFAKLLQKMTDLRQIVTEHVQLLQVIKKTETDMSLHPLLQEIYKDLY
Phosphoglycerate kinase, glycosomal (Trypanosoma brucei brucei), sequence (P07378 whole entry, looked up): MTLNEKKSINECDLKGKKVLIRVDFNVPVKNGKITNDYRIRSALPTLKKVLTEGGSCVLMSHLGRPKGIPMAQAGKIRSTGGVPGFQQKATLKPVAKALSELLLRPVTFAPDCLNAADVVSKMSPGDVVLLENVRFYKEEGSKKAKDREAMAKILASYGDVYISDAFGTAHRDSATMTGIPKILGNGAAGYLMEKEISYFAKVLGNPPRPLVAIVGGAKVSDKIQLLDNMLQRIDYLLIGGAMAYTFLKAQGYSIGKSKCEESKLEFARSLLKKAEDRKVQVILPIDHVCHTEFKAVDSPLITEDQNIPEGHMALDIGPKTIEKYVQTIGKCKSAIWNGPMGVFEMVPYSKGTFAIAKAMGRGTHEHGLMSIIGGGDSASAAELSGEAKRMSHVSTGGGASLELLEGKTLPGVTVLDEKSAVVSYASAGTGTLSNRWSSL
Peroxisome proliferator-activated receptor delta (Homo sapiens), sequence (Q03181 whole entry, looked up): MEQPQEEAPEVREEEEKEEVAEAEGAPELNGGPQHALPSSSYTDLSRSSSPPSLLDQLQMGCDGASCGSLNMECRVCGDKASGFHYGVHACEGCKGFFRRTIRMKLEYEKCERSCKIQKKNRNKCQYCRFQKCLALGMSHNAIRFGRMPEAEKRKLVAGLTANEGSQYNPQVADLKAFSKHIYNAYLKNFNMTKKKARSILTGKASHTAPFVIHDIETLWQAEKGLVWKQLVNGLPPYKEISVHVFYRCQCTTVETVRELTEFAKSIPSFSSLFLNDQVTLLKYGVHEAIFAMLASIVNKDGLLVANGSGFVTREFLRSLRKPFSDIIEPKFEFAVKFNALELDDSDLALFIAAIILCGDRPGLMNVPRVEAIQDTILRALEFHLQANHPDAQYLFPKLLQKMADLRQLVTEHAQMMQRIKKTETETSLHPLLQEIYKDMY
Galactokinase (Homo sapiens), sequence (P51570 whole entry, looked up): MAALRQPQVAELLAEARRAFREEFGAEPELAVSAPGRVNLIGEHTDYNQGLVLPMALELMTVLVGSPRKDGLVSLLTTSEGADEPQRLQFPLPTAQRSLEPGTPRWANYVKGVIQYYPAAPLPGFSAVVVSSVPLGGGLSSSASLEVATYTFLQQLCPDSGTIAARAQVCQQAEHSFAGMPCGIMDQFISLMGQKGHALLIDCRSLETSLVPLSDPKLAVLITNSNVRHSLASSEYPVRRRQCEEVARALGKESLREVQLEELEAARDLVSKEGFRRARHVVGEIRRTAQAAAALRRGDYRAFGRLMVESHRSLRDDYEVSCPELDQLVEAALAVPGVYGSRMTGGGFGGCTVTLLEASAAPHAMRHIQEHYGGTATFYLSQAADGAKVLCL

In the case of `Nc1ccn([C@@H]2O[C@H](CO)[C@H](O)C2(F)F)c(=O)n1`, the Potency entry in assay [1] was “inactive”.

As to `COc1c(N2C[C@@H]3CCCN[C@H]3C2)c(F)cc2c(=O)c(C(=O)O)cn(C3CC3)c12`, the Potency result in assay [1] is “inactive”.

Consider `Nc1ccc(S(=O)(=O)Nc2ncccn2)cc1`, for which the Potency entry in assay [1] was “inactive”.

In the case of `O=c1c2ccccc2nc2n1CCc1c-2[nH]c2ccccc12`, the molecule was classed as inactive in [2], in [3], in assay [4], in assay [5], in assay [6] and in [7]. Also, the result in assay [8] and in assay [9] was inactive. Further, the viability change in assay [2] was -3.53%. Moreover, the Potency entry in [1] was “inactive”.

For the molecule `CC[C@@]1(O)C(=O)OCc2c1cc1n(c2=O)Cc2cc3cc(O)ccc3nc2-1`, the Potency result in assay [1] is “inactive”.

`O=C(O)CO.[NH2-].[NH2-].[Pt+2]`: in assay [1], the Potency result was “inactive”.

Take `COC(=O)C[C@](O)(CCCC(C)(C)O)C(=O)O[C@@H]1C(OC)=C[C@]23CCCN2CCc2cc4c(cc2[C@H]13)OCO4`: in assay [1], the Potency result was “inactive”. Also, the outcome in assay [10] was inactive.

Regarding `C[C@H]1C[C@@H]2[C@@H]([C@@H](O)C[C@@]3(C)[C@H]2CC[C@]3(O)C(=O)CO)[C@@]2(C)C=CC(=O)C=C12`, the Potency entry in [1] was “inactive”.

As for `COC(=O)C1=C(C)NC(C)=C(C(=O)OCCN2CCN(C(c3ccccc3)c3ccccc3)CC2)C1c1cccc([N+](=O)[O-])c1` (stereo not drawn), the Potency entry in [1] was “inactive”.

On to `O=c1[nH]c(=O)n(C2CCCO2)cc1F` (stereo not drawn), for which the Potency entry in assay [1] was “inactive”.

Turning to `O=C(O)CCCc1c[nH]c2ccccc12`, the result in assay [11], in [13], in [15], in assay [16], in [17] and in assay [18] was inactive. Moreover, the result in assay [19] was inactive. Besides, in assay [12], the activation was -4.22% (inactive). In addition, the max response was 35.4% in assay [14] and 7.98% in assay [20].

`CC1(C)O[C@@H]2C[C@@H]3[C@H]4C[C@@H](F)C5=CC(=O)C=C[C@]5(C)[C@@]4(F)[C@@H](O)C[C@]3(C)[C@]2(C(=O)CO)O1`: the Potency result in assay [1] is “inactive”.

Take `COc1cc(C(=O)NS(=O)(=O)c2ccccc2C)ccc1Cc1cn(C)c2ccc(NC(=O)OC3CCCC3)cc12`: in [1], the Potency was 35.5 µM (active).

For `CC=CC1=C(C(=O)O)N2C(=O)[C@H](NC(=O)[C@H](N)c3ccc(O)cc3)[C@@H]2SC1`, the Potency entry in assay [1] was “inactive”.

Values taken from PubChem BioAssay (NCATS).
